# Measurements reported in PubChem BioAssay (NCI).
# About 83,000 compounds went through this panel and 20% of them were active in at least one assay; those are over-represented in the sample as a whole.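 Values shown are percent growth following 48 h exposure of cells in 96-well plates to a single concentration of compound; below 10 was considered active.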 Unmarked numbers belong to inactive results. The source made the active and inactive calls.
# Columns and labels:
# Assay in all cases: NCI-60 one-dose screen, 48 h (100 = growth as untreated, 0 = no growth, -100 = all killed)
# Details in all cases: 10 µM unless noted
# [1] = tested on: NCI-H23 lung
# [2] = tested on: NCI-H226 lung
# [3] = tested on: NCI-H322M lung
# [4] = tested on: HOP-62 NSCLC
# [5] = tested on: NCI-H460 lung
# [6] = tested on: HOP-92 NSCLC
# [7] = tested on: NCI-H522 lung
# [8] = tested on: A549/ATCC NSCLC
# [9] = tested on: 786-0 renal
# [10] = tested on: COLO 205 colon
# [11] = tested on: DU-145 prostate
# [12] = tested on: MALME-3M melanoma
# [13] = tested on: MDA-MB-231 breast
# [14] = tested on: RXF 393 renal
# [15] = tested on: SF-268 CNS
# [16] = tested on: SF-295 CNS
# [17] = tested on: SF-539 CNS
# [18] = tested on: UACC-257 melanoma
# [19] = tested on: M14 melanoma
Structure (SMILES),growth [1],growth [2],growth [3],growth [4],growth [5],growth [6],growth [7],growth [8],growth [9],growth [10],growth [11],growth [12],growth [13],growth [14],growth [15],growth [16],growth [17],growth [18],growth [19]
Clc1ccc2c(NCCNc3nc(N4CCCCC4)nc4ccccc34)ccnc2c1,54.3%,-8.68% (active),0.0479% (active),-18.2% (active),-39.4% (active),-16% (active),-21.8% (active),0.13% (active),-36.9% (active),-84.6% (active),26.4%,-79.8% (active),-85% (active),-40.2% (active),2.98% (active),-81.3% (active),-83.6% (active),-70.2% (active),-79.7% (active)
CCNC(=O)Oc1ccc(/C(=C(\C)c2ccc(Cl)cc2)c2ccc(OCCN3CCCCC3)cc2)cc1,65.1%,78.2%,75.2%,58.7%,22.3%,68.8%,80%,46.1%,41.9%,-60.9% (active),72.8%,-8.7% (active),51.8%,49.1%,55%,42.7%,47.8%,-33.9% (active),-46.5% (active)
Cc1cc(N[C@@H]2CCC[C@H](Nc3ccnc4cc(Cl)ccc34)C2)nc(N2CCCCCC2)n1,-30.3% (active),-38.9% (active),-37.8% (active),-69.7% (active),-70.9% (active),-77.7% (active),-61.5% (active),-48.9% (active),-96.1% (active),-79.3% (active),-6.21% (active),-86.4% (active),-85.8% (active),-80.6% (active),-66.2% (active),-76.1% (active),-93% (active),-76.5% (active),-89.2% (active)
COc1ccc2c(c1)C(=O)/C(=C/c1cccnc1)CC2,90.9%,107%,106%,97.5%,105%,94.7%,73.2%,101%,94.6%,105%,97%,106%,87.7%,109%,94.2%,84.2%,90.5%,108%,102%
CN1CCN(c2nc(NCCCNc3ccnc4cc(Cl)ccc34)c3ccccc3n2)CC1,72.5%,70%,64.3%,49%,28.5%,68.4%,20.2%,29.2%,74.6%,-6.18% (active),59.8%,-66.3% (active),-8.42% (active),43.3%,66.2%,62.5%,-71% (active),17.7%,-85.6% (active)
COc1cc2c(cc1OC)C(Sc1ccc(SC)cc1)c1c(nc(N)c(C#N)c1N)O2 (centres undefined),-56.1% (active),-65.7% (active),-86.9% (active),-46.3% (active),-79% (active),-23.7% (active),-92.6% (active),-63.5% (active),-80.7% (active),-79% (active),-75.8% (active),-67% (active),-67.4% (active),-75.9% (active),-36.6% (active),-56.3% (active),-95.3% (active),-51.2% (active),-80.6% (active)
COC(=O)[C@@H]1CCCN1C(=O)[C@@H]1CCCN1C(=O)[C@H](Cc1ccccc1)NC(=S)Nc1cc(C(F)(F)F)cc(C(F)(F)F)c1,89.2%,80.2%,89.7%,89.8%,84.8%,58.9%,-11.4% (active),15.6%,82.4%,82.7%,40.4%,94.8%,62.8%,83.8%,35%,92.9%,94%,11.8%,89.3%
Cc1cc2nc(NC(=O)CN3CCN(CCN4C(=O)c5cccc6cccc(c56)C4=O)CC3)sc2cc1C,89%,89.2%,85.2%,94.9%,91.7%,74.9%,87.3%,70.3%,82.8%,99.6%,91.7%,89.5%,92.4%,87.5%,86.3%,91.2%,80.9%,99.2%,94.3%
Clc1ccc2c(NCCCCNc3nc(N4CCOCC4)nc4ccccc34)ccnc2c1,59.7%,-43.4% (active),26.4%,-9.83% (active),4.54% (active),71.8%,-25.6% (active),14.6%,-54.1% (active),-46.9% (active),38.4%,-58.7% (active),-58.3% (active),86.3%,43%,-5.21% (active),-84.5% (active),84.9%,-66.2% (active)
COc1cccc(-c2nc(SCC(=O)Nc3ccc(C(=O)/C=C/c4ccc(OC)c(OC)c4)cc3)[nH]c(=O)c2C#N)c1,77.7%,105%,76.3%,94.1%,94.7%,93.2%,75.4%,90.6%,99.4%,103%,89.4%,97.4%,67.6%,85.2%,82.9%,94.5%,86.2%,97.4%,100%
COc1ccc2cc(-c3nn(-c4ccc(C(=O)O)cc4)cc3CO)ccc2c1,97.9%,99.7%,97%,104%,99.1%,102%,82.6%,102%,99.6%,114%,103%,106%,111%,122%,86.3%,99.1%,93.1%,103%,98.7%
COc1cccc2c1C(=O)c1c(O)c3c(c(O)c1C2=O)C[C@](O)(C(=O)CO)C[C@H]3O[C@@H]1C[C@@H](NC(=O)CCCCCN(C)C2(c3ccc(F)cc3)CC3CCC2C3)[C@H](O)[C@@H](C)O1 (some centres undefined),40.8%,59.3%,53.7%,46.9%,-84.2% (active),51.6%,-83.1% (active),19.7%,-92.7% (active),-63.7% (active),-42.2% (active),-70.9% (active),-77.1% (active),31.6%,36.1%,-87.9% (active),-82.9% (active),96.4%,-41.3% (active)
O=C1c2ccccc2OC=C(c2ccccc2)N1CCCCNc1ccc(S(=O)(=O)Nc2ncccn2)cc1,101%,91.4%,92.8%,90.1%,103%,75.8%,82.9%,81.3%,90.6%,114%,109%,110%,96.8%,98.9%,91%,94%,102%,91.6%,99.6%
C=C1C(=O)O[C@H]2[C@H]1CC/C(COC(=O)NCc1ccc(OC)c(OC)c1)=C\CC[C@@]1(C)O[C@@H]21,45.8%,85.9%,97.6%,87.8%,87.8%,66.2%,-65.5% (active),97.9%,81.6%,8.26% (active),28.6%,61.5%,55%,20.7%,79.8%,88.2%,42.9%,64.2%,61.5%
COc1ccc(SC2c3cc(OC)c(OC)cc3Oc3nc(N)c(C#N)c(N)c32)cc1 (centres undefined),-60.9% (active),-70.9% (active),-95% (active),-42.1% (active),-70% (active),-19.9% (active),-72.5% (active),-51.7% (active),-82.6% (active),-79% (active),-82.8% (active),-68.9% (active),-67.5% (active),-79.5% (active),-61.8% (active),-69.5% (active),-96.6% (active),-43% (active),-87.2% (active)
O=C1/C(=C/c2ccc(OCCCOc3ccc(Cl)cc3)cc2)N=C2SCCCN12,49.7%,86.4%,103%,99.1%,98.1%,92.5%,34.6%,73.4%,82.1%,78.2%,94.5%,122%,77.3%,110%,100%,66.7%,97%,102%,95.9%
